Screening results (PubChem)
IDE act = IDE (human) activation, cell-based. P14735. HEK cells, FAbeta-B cleavage, fluorescence polarization; 0% vehicle, 100% cell-free pure enzyme wells. activation, % at 5.96 µM. hit rate 0.073% among 340,000;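 active = activation above the mean of all tested compounds plus 3 SD, set per screening campaign, cut at about 17% in these data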
ALR H2O2 inh = human ALR oxidase inhibition via reduced H2O2 | P55789 | purified ALR, DTT oxidation, H2O2 HRP-luminol luminescence | inhibition, % (test concentration not listed) | hit rate 3.8% among 290,000;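 active = mean replicate inhibition above about 79%, with every replicate also reaching it, limit read from the data; inconclusive = only one of the two criteria met; inactive = mean below limit and not every replicate reaching it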
Target sequence (P55789 whole entry, looked up): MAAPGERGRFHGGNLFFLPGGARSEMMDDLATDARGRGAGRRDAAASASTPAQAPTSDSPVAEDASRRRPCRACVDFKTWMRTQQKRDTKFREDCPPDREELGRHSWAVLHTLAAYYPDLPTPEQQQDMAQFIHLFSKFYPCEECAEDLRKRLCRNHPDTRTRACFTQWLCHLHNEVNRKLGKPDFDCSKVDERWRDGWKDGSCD
PolyA inh = yeast polyadenylation inhibition; S. cerevisiae SKY197-pL101 polyadenylation reporter, beta-gal luminescence; efflux-impaired pdr1/pdr3 knockout yeast; score 100 = 6 SD above DMSO; activity score, % at 12 µM; hit rate 0.02% among 300,000; AID 1875;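 active = lowest replicate activity score at least 50, where 100 means six control SD above control mean; inconclusive = lowest score under 50 but half or more replicates reach 50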;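 also: yeast exposed to compound for 9 h at 30 °C; higher score means more reporter readthrough which indicates perturbed polyadenylation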
IDE inh = cellular human IDE inhibition; P14735; HEK cells, FAbetaB cleavage, fluorescence polarization; inhibition, % at 5.59 µM; hit rate 0.41% among 320,000;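 active = percent inhibition above the average of all tested compounds plus 3 SD, set per screening campaign, cut at about 16% in these data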;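 also: IDE supplied by intact live HEK cells; FP after avidin binding of uncleaved biotin substrate so inhibition keeps polarization high; 0% = DMSO wells and 100% = 60 µM reference IDE inhibitor Ii1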
CaV13 FRET inh = Primary screen for inhibitors of IQ motif and Ca2+-dependent inactivation inhibitor domain binding in CACNA1D, Förster resonance energy transfer in living cells, …; HEK cells, CFP/YFP FRET ICDI-IQ, plate reader, 10 min; percent FRET-ratio fall versus neutral wells; inhibition, % at 12.3 µM; hit rate 0.098% among 340,000;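 active = mean replicate inhibition of at least 30% and at least 1% of replicates passing that level; inconclusive = only one of the two criteria is met; inactive = neither criterion is met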;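 also: 0% = median of the neutral control wells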
PfM18AAP inh-1 = blocks P. falciparum M18 aspartyl aminopeptidase; AID 1822; inhibition, % at 7.35 µM; recombinant PfM18AAP, H-Glu-NHMec fluorogenic cleavage; hit rate 1.2% among 290,000;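 active = inhibition above the campaign mean inhibition over all tested compounds plus 3 SD, cut at about 28% in these data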;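 also: 0% = plate median of test compound wells and 100% = 2 mM ZnCl2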
PfM18AAP inh-2 = confirmation of Plasmodium falciparum M18 aspartyl aminopeptidase inhibitors; shares compounds with PfM18AAP inh-1; recombinant PfM18AAP, H-Glu-NHMec fluorogenic cleavage; inhibition, % at 7.35 µM; hit rate 28% among 2,400; AID 2170;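 active = mean inhibition over replicate wells above the hit cutoff set for the earlier primary screen, cut at about 29% in these data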;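 also: 0% = median of test compound wells and 100% = 2 mM ZnCl2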
CTSL1 confirm = Cathepsin L (human) inhibition, confirmation. shares compounds with PfM18AAP inh-1. purified cathepsin L1, Z-Leu-Arg-MCA fluorescence. inhibition, % at 5.96 µM. 2,400 tested, under 10 active. AID 2178;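 active = average inhibition across replicates above the hit cutoff set in the earlier primary screen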;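 also: 0% = median of test compound wells and 100% = Z-Phe-Ala-diazomethylketone 1 µM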
Target sequence (P07711 whole entry, looked up): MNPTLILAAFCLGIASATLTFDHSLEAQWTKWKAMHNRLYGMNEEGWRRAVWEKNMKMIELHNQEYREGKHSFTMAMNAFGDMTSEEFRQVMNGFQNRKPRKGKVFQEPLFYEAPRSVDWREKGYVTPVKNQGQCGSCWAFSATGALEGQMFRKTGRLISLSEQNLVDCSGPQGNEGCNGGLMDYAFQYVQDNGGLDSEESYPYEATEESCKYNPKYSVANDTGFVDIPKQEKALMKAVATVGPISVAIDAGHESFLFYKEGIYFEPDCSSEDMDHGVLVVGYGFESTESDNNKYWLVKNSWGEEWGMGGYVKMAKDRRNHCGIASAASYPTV
* marks the source's active call; other numbers are inactive results; ? = inconclusive; . = no result shown. Only some compounds are listed: those with a hit (about 4.1% of all), similar ones and a draw of the others.

SMILES	IDE act	ALR H2O2 inh	PolyA inh	IDE inh	CaV13 FRET inh	PfM18AAP inh-1	PfM18AAP inh-2	CTSL1 confirm
COc1ccc(NC(=O)c2ccc3c(=O)n(-c4ccc(OC)cc4OC)c(=S)[nH]c3c2)c(OC)c1	-6.4	3.8	8.8	5.7	-5.7	-6.4	.	.
CN(C)c1ccc(CNC(=O)CN(C)S(=O)(=O)c2cccc3cccnc23)cc1	0.7	9.3	-13.4	1.1	-0.5	8.0	.	.
Cc1ccc(O)c(C(=O)c2cnn(C(=O)COc3ccccc3C#N)c2)c1	.	-5.1	-6.2	4.7	.	7.4	.	.
CCCNC(=O)c1onc(CSc2ccc(Cl)cc2)c1C(=O)NCCOC	-3.4	-5.0	1.6	6.4	-4.6	.	.	.
Oc1ccc(N2CCN(Cc3c(-c4ccccc4)nc4ccccn34)CC2)cc1	2.9	?	-18.7	-2.8	-3.9	34.4*	-28.1	-10.1
O=[N+]([O-])c1cc(S(=O)(=O)N2CCCC2)ccc1O	5.6	-24.8	32.1	-1.5	-15.1	-10.5	.	.
CCCC[C@@H]1CNCCN1CC1(c2ccccc2)CC1	-3.6	0.5	23.8	1.6	-4.4	.	.	.
O=[N+]([O-])c1ccc(N/N=C/c2cccc(O)c2O)cc1	-1.1	6.4	-5.0	-2.8	-8.4	36.5*	4.2	0.6
CCOC(=O)N1CCN(S(=O)(=O)c2ccc(C(=O)NNc3nc4c(C)cccc4s3)cc2)CC1	-0.7	57.7	6.2	1.3	-6.8	38.1*	-15.6	5.2
CC(C)(C)OC(=O)N[C@H]1C=C[C@@H](CC(=O)OCC(F)(F)F)C1	.	.	.	.	-7.8	.	.	.
C[C@H](NC(=O)C1CCN(S(=O)(=O)c2ccccc2)CC1)C(=O)NC1CC1	.	.	.	.	-5.0	.	.	.
COc1ccc(/C=N/NC(=O)c2cc(O)c(O)c(O)c2)cc1Cn1cc([N+](=O)[O-])cn1	-10.5	.	14.1	.	-20.9	48.5*	17.1	-0.8
O=C1CSC(=S)N1/N=C/c1c(F)cccc1F	-1.6	.	14.5	0.0	-3.0	36.6*	-4.4	1.8
CCOc1ccccc1NC(=O)Cn1nnc(-c2ccc(OCC)c(OCC)c2)n1	8.3	1.1	-1.8	7.4	-9.0	7.7	.	.
O=C(C1CC(=O)N(c2ccc(F)cc2)C1)N1CCCCCC1 (stereo not drawn)	2.1	-0.3	12.6	-0.8	-3.0	-2.5	.	.
Oc1ccc(/C=N/Nc2ccnc3cc(Cl)ccc23)c(O)c1O	0.9	1.8	-5.0	4.5	-4.1	49.4*	-61.3	6.8
COc1cc([N+](=O)[O-])ccc1NC(=O)Nn1cnnc1	5.5	-11.1	-3.8	-3.6	-5.4	84.2*	80.7*	0.8
COc1ccc(C2CC(=O)N3CN(c4ccc(C)c(Cl)c4)CSC3=C2C#N)cc1OC (stereo not drawn)	-11.4	-7.8	-11.8	4.2	-3.5	34.6*	-3.6	-1.7
Cc1ccc(OCc2cc(C(=O)NCCn3cccn3)no2)cc1C	-2.0	5.0	2.4	2.7	-3.2	-7.6	.	.
COc1cc(/C=N/Nc2nncn2/N=C/c2ccc(O)c(OC)c2)ccc1O	3.0	99.3*	6.8	4.8	-4.7	62.6*	41.6*	2.0
Oc1cccc(C=Nc2cccc3ccccc23)c1O	0.1	.	10.1	-0.1	-22.5	49.9*	31.8*	-2.4
COc1ccc(NC(=S)NNC(=S)Nc2cccc(C(F)(F)F)c2)cc1	-2.2	13.7	8.0	7.0	-1.5	41.7*	-18.5	0.0
CCNC(=S)NNC(=O)c1ccoc1C	9.0	46.7	-8.7	-1.3	.	33.1*	-16.3	4.4
CSc1ccc(C(=S)N2CCN(CCO)CC2)cc1	2.7	-21.4	5.6	-2.3	.	32.9*	7.3	0.0
N#Cc1c(N)oc(-c2ccc3c(c2)OCO3)c1-c1ccc2c(c1)OCO2	-4.8	6.3	-5.9	6.2	-3.7	47.9*	16.0	-2.1
COc1ccc(N2CCN(CCNS(=O)(=O)c3cccc4nsnc34)CC2)cc1	5.6	.	.	.	-2.0	-2.4	.	.
